From PubChem BioAssay
Only some compounds are listed: those with a hit (about 3.1% of all), similar ones and a draw of the others.
RGS4 inhibitor: blocks human RGS4-accelerated GTP hydrolysis. P49798. Potency, µM (titrated, usually from 114 µM), without a hit: at the top dose activity change, negative = inhibition, actives largely listed as inhibitors. 0.039% of 390,000 active. Transcreener GDP fluorescence polarization, RGS4-accelerated GTP hydrolysis; active = well fitted inhibition curve with a large enough effect; inconclusive = small, poorly fitted or top-dose-only effect; inactive = no such curve, though single readings can be large or run the other way; also: potency is read from the fitted curve at half-maximal effect; % is scaled to controls: 0 for no effect and ±100 for the full control effect; nearly all actives have a fitted effect of over 75% in size
Target sequence (P49798 whole entry, looked up): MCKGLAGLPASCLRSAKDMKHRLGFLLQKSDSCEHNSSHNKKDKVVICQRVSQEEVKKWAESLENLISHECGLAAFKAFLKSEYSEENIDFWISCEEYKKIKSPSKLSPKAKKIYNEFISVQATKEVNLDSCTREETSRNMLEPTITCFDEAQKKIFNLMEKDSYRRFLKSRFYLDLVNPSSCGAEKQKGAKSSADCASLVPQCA
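MLSMR compounds (23 nl, pin-transferred) preincubated 10 min at room temperature with a 500nM (2x) first reagent, then RGS4 at 900nM (2x) plus Transcreener GDP mix added; fluorescence polarization (620/688 nm) read before and after 90 min at 30 °C.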
D3 antag: D3 dopamine receptor (human) antagonism | max response, negative = inhibition, % | D3R cells, DiscoveRx beta-arrestin luminescence, antagonist mode; stronger effect = lower value | P35462 | AID 652054 | 2.5% of 360,000 active; in the data active = max response below about -50%; inconclusive = no clear call, values can overlap the other calls; also: % is scaled to controls: 0 for no effect and ±100 for the full control effect
Target sequence (P35462 whole entry, looked up): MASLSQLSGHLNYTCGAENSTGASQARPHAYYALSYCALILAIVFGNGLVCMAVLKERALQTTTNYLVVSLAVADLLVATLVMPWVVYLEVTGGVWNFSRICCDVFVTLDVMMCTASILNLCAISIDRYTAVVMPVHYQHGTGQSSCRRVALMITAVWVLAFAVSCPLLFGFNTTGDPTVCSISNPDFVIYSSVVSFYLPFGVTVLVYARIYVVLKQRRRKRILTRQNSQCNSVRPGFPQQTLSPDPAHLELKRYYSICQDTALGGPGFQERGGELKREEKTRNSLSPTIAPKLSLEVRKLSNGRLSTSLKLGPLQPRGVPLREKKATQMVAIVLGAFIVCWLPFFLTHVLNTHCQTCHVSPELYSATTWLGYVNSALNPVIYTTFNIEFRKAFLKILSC
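Cells expressing the human receptor were seeded at 1500 cells/well, incubated overnight at 37 degrees C in 5% CO2, then exposed to library compounds with dopamine controls for 90 minutes at 37 degrees C before luminescent detection.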
D3 ag: activates the human D3 dopamine receptor; P35462; D3R DiscoveRx beta-arrestin cells, luminescence, 90 min; max activation, %; 0.58% of 410,000 active; AID 652048; in the data active = max activation above about 30%; also: 0% is about no effect
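Agonist mode: compounds and dopamine controls were applied to plated cells for 90 min at 37 degrees C after an overnight attachment at 1500 cells/well. Luminescent read-out followed 30 - 60 minutes at room temperature with DiscoveRx detection reagent.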
uPA generation: inhibitors of cell surface uPA generation; AID 540303; Potency, µM (doses to about 38.3 µM), without a hit: at the highest dose activity change, negative = inhibition, usual class: inhibitors; cell surface uPA generation assay, qHTS; 0.31% of 330,000 active; active = well fitted inhibition curve with a large enough effect; inconclusive = small, poorly fitted or top-dose-only effect; inactive = no such curve, though single readings can be large or run the other way; tested in mouse RAW 264.7 cells; also: potency is read from the fitted curve at half-maximal effect; % is scaled to controls: 0 for no effect and ±100 for the full control effect; nearly all actives have a fitted effect of over 55% in size
Numbers without * were called inactive; u = inconclusive; x = not tested or not shown.

SMILES	RGS4 inhibitor	D3 antag	D3 ag	uPA generation
CCOc1ccc(OCCN(C)Cc2ccccc2)cc1	-15%	-83*	-4	2%
CCOC(=O)c1c(C)oc2nc(C)nc(NC(C)c3ccccc3)c12 (configuration not stated)	10%	x	-13	x
COc1c(Br)cc(Br)cc1/C=N/NC(=O)c1cccnc1	13%	-96*	-29	u
CC1Cc2ccccc2N1C(=O)CN1CCc2ccccc2C1 (configuration not stated)	4%	-4	-17	3%
COc1cccc(-c2cc(C(=O)Nc3nc4ccccc4s3)c3ccccc3n2)c1	-28%	-59*	-29	12%
COc1ccc(OCCN2CCC(C(=O)NC(c3ccc(Cl)cc3)c3cnccn3)CC2)cc1 (configuration not stated)	x	u	-13	x
O=C(Nc1cccc(N=Cc2cc(Cl)cc(Br)c2O)c1)c1ccco1	-25%	-75*	-7	-9%
Nc1nc(CN2CCN(c3ccccc3F)CC2)nc(N2CCCc3ccccc32)n1	-13%	-24	32*	2%
CCCCN(CCCC)S(=O)(=O)c1ccc(C(=O)Nc2nnc(COC)o2)cc1	-7%	-93*	-1	-3%
Cc1ccc(NC(=O)c2cc(-c3cccs3)nc3ccccc23)c(C)c1	-6%	x	6	x
CCC1CCCCN1C(=O)CSc1nc2c([nH]c3ccccc32)c(=O)n1-c1cccc(OC)c1 (configuration not stated)	-1%	x	-6	x
COc1ccc(N=Nc2nc(-c3ccccc3)c(-c3ccccc3)[nH]2)cc1	-17%	u	-33	-4%
CN(Cc1ccccc1)C(=O)Nc1ccc(Cl)cc1	3%	0	-4	-15%
COc1cc(C2NC(=O)C(C#N)=C(S)N2c2ccc(C)cc2)ccc1OC(C)C (configuration not stated)	u	-68*	-1	-1%
CN(C)CCN(Cc1ccccc1)C(=O)c1[nH]c(C(F)(F)F)nc1-c1ccccc1	x	0	39*	x
CCCc1nc2c3ccccc3ccn2c1Cc1cccc(F)c1	x	-90*	-5	x
CCc1ccccc1NC(=O)Cn1nnc(-c2nc(-c3ccncc3)no2)c1N	33%	x	7	x
CC(C)CCN1C(=O)c2ccccc2CC1(C)C(=O)NC1CCC(C)CC1 (configuration not stated)	33%	x	5	x
O=C(Nc1ccc2ccccc2c1)c1ccc(Cl)cc1	-16%	-16	-2	10µM*
O=S(=O)(c1cccs1)N1CCN(CC(O)COC2CCCc3ccccc32)CC1 (configuration not stated)	-22%	u	4	5%
CN(C)CCNC(=O)Cc1ccc(NC(=O)N2CCCCc3ccccc32)cc1	0%	x	-5	x
CSc1ccc(OC2(C)CCN(Cc3ccc(OC(C)C)cc3)C2)cc1 (configuration not stated)	x	u	-7	x
O=C(Nc1ccc(/C=C/c2ccc(NC(=O)c3cc(S(=O)(=O)O)c4cccnc4c3O)cc2S(=O)(=O)O)c(S(=O)(=O)O)c1)c1cc(S(=O)(=O)O)c2cccnc2c1O	x	x	-20	x
CCCCNc1c(-c2cccc(SC(C)CC)c2)nc2ccc(Cl)cn12 (configuration not stated)	-18%	62	3	5%
CCCCn1nnnc1C(CC)N1CCN(C/C=C/c2ccccc2)CC1 (configuration not stated)	x	-68*	-16	x
SMILES	RGS4 inhibitor	D3 antag	D3 ag	uPA generation
CC(=O)Nc1ccc(S(=O)(=O)NC2(C(F)(F)F)NC(=O)N(CCc3ccc(F)cc3)C2=O)cc1 (configuration not stated)	-20%	x	-9	x
COc1ccc(C)cc1Nc1n[n+](-c2ccccc2)c(-c2c(Cl)cccc2Cl)s1	-32%	-87*	-52	u
Cc1cc(C)cc(Nc2nc3c(S(=O)(=O)c4cccc(Cl)c4)nnn3c3ccsc23)c1	-15%	x	54*	x
CCOCCCn1c(=N)c(C(=O)NC2CCCC2)cc2c(=O)n3cc(C)ccc3nc21	-13%	x	-2	x
COc1ccc(C(CNC(=O)c2oc3cc(Br)ccc3c2C)N2CCCCC2)cc1 (configuration not stated)	11%	-86*	-14	6%
CC1CCN(C(=O)CSc2nc3ccccc3[nH]2)CC1	7%	-53*	-38	x
Cc1ccc(-c2nc3c(c(=O)[nH]c(=O)n3Cc3ccccc3)n2Cc2ccccc2)o1	u	4	-4	4%
Cc1nc(N2CCc3ccccc3C2)[nH]c(=O)c1Cc1ccccc1	-18%	12	3	0%
O=C(NCC(=O)N1CCN(C/C=C/c2ccccc2)CC1)c1ccc(Br)cc1	13%	-12	-7	3%
O=C(CN1CCN(Cc2ccccc2)CC1)Nc1ccc2c(c1)CCC2	14%	-20	-16	-2%
O=C(NNC(=O)c1cccnc1)Nc1ccc(Cl)c(Cl)c1	-8%	50	4	-2%
CC(C)CC(NC(=O)c1ccc(Cl)cc1)C(=O)OCC(=O)c1ccc2c(c1)NC(=O)CO2 (configuration not stated)	-7%	-73*	20	-9%
COCCN1C[C@@H](CO)O[C@@H](n2cnc3c(N4CCCC4)ncnc32)C1	x	46	87*	x
CCOC(=O)c1c(NC(=O)C2=C(C)NC(=S)NC2c2ccc(C)cc2)sc(C)c1C (configuration not stated)	-29%	-53*	-13	-7%
CC1CCN(CCCOc2ccc(Br)cc2Cl)CC1	4%	-62*	-15	6%
CCn1cc(C(=O)N2CCN(c3ccccc3OC)CC2)c(=O)c2cc(S(=O)(=O)N3CCCCC3)ccc21	2%	x	-9	x
COc1ccc(-c2noc3c2-c2nc(-c4cccc(C)c4)sc2CC3)cc1	-8%	45	59*	1%
Cc1cc(C)n(CC(=O)Nc2ccc(F)c(F)c2)c(=O)c1C#N	19%	x	3	x
CSc1ccc(CN2CCC(C)(Oc3ccccc3F)C2)cc1 (configuration not stated)	x	-57*	-11	x
CS/C(=C\[N+](=O)[O-])Nc1ccc(Cl)cc1	-38%	-84*	-16	-7%
Cc1ccc2[nH]nc(C(=O)N3CCCC(C(=O)c4ccc(Cl)cc4)C3)c2c1 (configuration not stated)	-26%	33	34*	3%
O=S(=O)(Nc1ccc(-n2cccc2)cc1)c1ccc(Cl)c(Cl)c1	-14%	2	0	7%
N#C/C(=C\c1ccc(Cl)c([N+](=O)[O-])c1)c1ccccn1	-46%	-55*	-12	-18%
Cc1ccccc1OCCN1CCCC1	-12%	u	-13	-19%
Cc1cccc(NC(=O)c2cc(S(=O)(=O)N(C)c3ccc(F)cc3)ccc2Cl)n1	3%	-57*	1	-6%
COc1ccc(N/C=C2\CCc3ccccc3C2=O)cc1	-46%	11	2	1.3µM*
COc1ccc(CCN(C)CC(O)COc2c(C)ccc(C)c2C)cc1OC (configuration not stated)	28%	-22	-12	-3%
O=C(NNc1ncc(C(F)(F)F)cc1Cl)c1ccc(Cl)c(Cl)c1	1%	2	18	2%
COc1ccc(C)cc1NC(=O)NC1CCN(Cc2ccccc2)CC1	-3%	-83*	-25	x
